Hits are enriched below; roughly 1.1% of the tested compounds scored in any of these assays.
HDAC3 inh: HDAC3 deacetylase inhibitors, primary screen, biochemical, fluorescence, cell-free homogeneous. AID 2718, 2010. recombinant HDAC3, fluorogenic peptide/trypsin coupled. Histone deacetylase 3 (Homo sapiens), O15379. inhibition, % at 8.3 µM. actives 0.15% (n = 320,000); in the data active = inhibition above about 26%, passing the limit was not always enough
LANA DNA inh: inhibitors of KSHV C-LANA binding to DNA, primary screen, biochemical, fluorescence polarization, FAM-LBS DNA, MBP-C-LANA, single point; actives 0.078% (n = 340,000); Kaposi's sarcoma herpesvirus LANA C-terminal domain (residues 932-1162) DNA binding; inhibition, % at 9 µM;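 active = highest replicate inhibition at or above 60% at 9 µM, even if other replicates fall short; inactive = all replicates below 60% inhibition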
CASP6 VEID inh: human caspase-6 inhibitors, primary screen, biochemical, VEID-R110 fluorescence, single point, set 2; P55212; purified caspase-6, Z-VEID-R110 cleavage fluorescence; inhibition, % at 12.5 µM; actives 0.53% (n = 350,000); AID 686996, 2013;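 active = mean inhibition across replicates at least about 35%, with every replicate also reaching that limit, limit read from the data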
Keap1-Nrf2 PPI: Keap1-Nrf2 protein-protein interaction inhibitors, primary screen, biochemical, fluorescence polarization, single point | AID 504523, 2011 | actives 0.15% (n = 340,000) | Kelch-like ECH-associated protein 1 (Homo sapiens), Q14145 | Keap1 Kelch-Nrf2 peptide fluorescence polarization, 1536-well | inhibition, % at 9.4 µM; in the data active = inhibition above about 12%;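 note: human Keap1 Kelch domain with fluorescein labeled Nrf2 9mer peptide probe; higher means more block of Keap1 binding to Nrf2 peptide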
Target sequence (Q14145 whole entry, looked up, the tested form may be a part): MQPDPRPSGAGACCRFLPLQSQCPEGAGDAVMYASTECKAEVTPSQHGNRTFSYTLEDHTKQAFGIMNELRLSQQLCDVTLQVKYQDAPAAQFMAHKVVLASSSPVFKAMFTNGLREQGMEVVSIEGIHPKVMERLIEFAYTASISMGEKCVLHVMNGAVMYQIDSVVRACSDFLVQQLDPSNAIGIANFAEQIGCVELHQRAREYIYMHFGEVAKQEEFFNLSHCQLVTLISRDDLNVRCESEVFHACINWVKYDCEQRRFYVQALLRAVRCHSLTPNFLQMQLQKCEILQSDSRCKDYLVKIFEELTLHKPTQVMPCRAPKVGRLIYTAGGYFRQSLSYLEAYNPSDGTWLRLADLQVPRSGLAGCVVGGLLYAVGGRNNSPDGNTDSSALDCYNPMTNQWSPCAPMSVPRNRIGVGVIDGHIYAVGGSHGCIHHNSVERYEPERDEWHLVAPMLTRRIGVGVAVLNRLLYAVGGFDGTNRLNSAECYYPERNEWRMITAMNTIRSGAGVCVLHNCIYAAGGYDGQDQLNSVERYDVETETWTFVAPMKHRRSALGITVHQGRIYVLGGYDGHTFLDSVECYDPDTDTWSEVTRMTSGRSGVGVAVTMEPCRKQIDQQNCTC
N-glyco inh: increase of ERlucT glycosylation luciferase signal, primary screen, N-linked glycosylation inhibitor project, D54 ERlucT cells, luminescence, set 2; D54 ERlucT glycosylation luciferase reporter, 24 h; percent of 100 nM tunicamycin response; actives 0.23% (n = 360,000); reporter increase, % at 12.5 µM;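 active = mean luciferase reporter signal, scaled so untreated is 0 and the glycosylation-blocking control 100, at or above a set limit in every replicate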;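 note: luciferase carries N-glycosylation sites so blocking glycosylation raises the light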
NSD2 HMT inh: NSD2 histone methyltransferase inhibitors, primary screen, biochemical, AlphaScreen, single concentration, set 2. Histone-lysine N-methyltransferase NSD2 (Homo sapiens), O96028. NSD2 peptide methylation, 120 min. inhibition, % at 12.5 µM. actives 0.54% (n = 310,000). AID 743445, 2014; in the data active = inhibition above about 50%
Each line names hits and unclear results; the compound was inactive in the other large screens.

O=C(NN=C1CCCC1)c1n[nH]c2c1CCC2	HDAC3 inh inconclusive, CASP6 VEID inh 59
Cc1ccccc1CN1[C@@H](C)[C@H](c2ccccc2)Oc2cccc(NCC(C)C)c2S1(=O)=O	CASP6 VEID inh 63 (no result: HDAC3 inh, LANA DNA inh, Keap1-Nrf2 PPI, N-glyco inh, NSD2 HMT inh)
CC1CCCCN1CCNC(=O)c1ccc2c(c1)N(Cc1cccc(Cl)c1)C(=O)c1ccccc1S2(=O)=O (stereo unspecified)	none (no result: HDAC3 inh, LANA DNA inh, Keap1-Nrf2 PPI)
CCC(=O)N1CCC2(CC1)CN(C(=O)Nc1ccc(F)cc1)[C@@H](CO)c1c2c2ccc(OC)cc2n1C	none (no result: HDAC3 inh, LANA DNA inh, Keap1-Nrf2 PPI, N-glyco inh, NSD2 HMT inh)
O=C(Nc1c(Cl)ccc2nsnc12)c1ccc([N+](=O)[O-])o1	N-glyco inh 46
COc1ccc(/C=C2\SC(=O)N(CC(=O)NCCCn3ccnc3)C2=O)cc1	CASP6 VEID inh 50
O=C1N[C@H](Cc2ccccc2)COC(=O)[C@@H](Cc2ccc(F)cc2)CC/C=C/C[C@H]1CC(=O)N(CCO)Cc1ccccc1	HDAC3 inh 29 (no result: NSD2 HMT inh)
O=C(COC(=O)c1ccc([N+](=O)[O-])o1)NCc1ccc(F)cc1	CASP6 VEID inh 52
C/C=C/c1ccc2c(c1)O[C@@H](CN(C)C(=O)Nc1ccc(C(F)(F)F)cc1)[C@H](C)CN([C@@H](C)CO)S2(=O)=O	none (no result: HDAC3 inh, LANA DNA inh, Keap1-Nrf2 PPI, N-glyco inh, NSD2 HMT inh)
O=C(COC(=O)c1ccc([N+](=O)[O-])s1)NNC(=O)c1ccccc1	none (no result: CASP6 VEID inh, NSD2 HMT inh)
CC(Oc1ccc2c(c1)c1ccnc3c4ccccc4c(=O)n2c13)C(=O)NCCN1CCOCC1 (stereo unspecified)	N-glyco inh 74 (no result: CASP6 VEID inh, NSD2 HMT inh)
CC1=C(C#N)C(=O)OC(C)(C)C1	Keap1-Nrf2 PPI 19 (no result: CASP6 VEID inh)
COc1cccc(/C=C2\SC(=O)N(CC(=O)NCCCn3ccnc3)C2=O)c1	none
C=CCNC(=O)[C@H]1[C@@H]2C(=O)O[C@@H](c3ccccc3)[C@@H](c3ccccc3)N2[C@@H](c2ccc(O)cc2)[C@]12C(=O)N(C(=O)OCCOC)c1ccc(C#CC3(O)CCCCCC3)cc12	none (no result: HDAC3 inh, LANA DNA inh, Keap1-Nrf2 PPI, N-glyco inh, NSD2 HMT inh)
C[C@@H]1CN([C@H](C)CO)C(=O)c2cc(NC(=O)Nc3ccc4c(c3)OCO4)ccc2O[C@@H](C)CCCCO[C@@H]1CN(C)S(=O)(=O)c1ccccc1	none (no result: HDAC3 inh, LANA DNA inh, Keap1-Nrf2 PPI, N-glyco inh, NSD2 HMT inh)
O=C(CCl)NC(Cc1c[nH]c2ccc(OCc3ccccc3)cc12)C(=O)O (stereo unspecified)	CASP6 VEID inh 36
C[C@H]1CN([C@@H](C)CO)C(=O)c2cc(NC(=O)CCC(F)(F)F)ccc2O[C@H]1CN(C)C(=O)Nc1cccc2ccccc12	none (no result: HDAC3 inh, LANA DNA inh, Keap1-Nrf2 PPI, N-glyco inh, NSD2 HMT inh)
CCC(=O)N1CC2(C1)[C@H](c1ccc(-c3ccccc3)cc1)[C@@H](CO)N2S(C)(=O)=O	none (no result: HDAC3 inh, LANA DNA inh, Keap1-Nrf2 PPI, N-glyco inh, NSD2 HMT inh)
CCOc1ccc(-c2nc(N)ncc2Oc2cccc(OC)c2)c(O)c1	HDAC3 inh 27 (no result: CASP6 VEID inh)
COc1ccc(NC(=O)c2ccc([N+](=O)[O-])o2)cc1	N-glyco inh 31
C[C@H]1CN([C@@H](C)CO)C(=O)c2c(c3ccccc3n2C)-c2ccccc2CO[C@H]1CN(C)C(=O)NC1CCCCC1	none (no result: HDAC3 inh, LANA DNA inh, Keap1-Nrf2 PPI, N-glyco inh, NSD2 HMT inh)
Cc1ccc(S(=O)(=O)N2CCN(C(=O)CCOc3cc(C)ccc3C)CC2)cc1	none
CC1(C)Cc2cccc(OCC(=O)N3CCN(c4ccccc4)CC3)c2O1	none (no result: CASP6 VEID inh)
Cc1ccc(NC(=O)c2ccc([N+](=O)[O-])o2)cc1S(=O)(=O)N1CCOCC1	CASP6 VEID inh 41, N-glyco inh inconclusive
CCc1nc2ccc(C(=O)NCCc3c[nH]c4ccccc34)cn2c1N(C=O)CCC(C)C	N-glyco inh 64 (no result: HDAC3 inh, LANA DNA inh, Keap1-Nrf2 PPI)
O=C1C=C(Nc2ccc(O)cc2)C(=O)c2ccccc21	none (no result: HDAC3 inh, NSD2 HMT inh)
CCNC(=O)[C@@H]1[C@@H](CO)[C@@H]2Cn3c(ccc(-c4ccncc4)c3=O)[C@H]1N2Cc1ccccc1	none (no result: HDAC3 inh, LANA DNA inh, Keap1-Nrf2 PPI, N-glyco inh, NSD2 HMT inh)
Cc1[nH][nH]c(=O)c1C(c1ccc(-c2cccc(Cl)c2)o1)c1c(C)[nH][nH]c1=O	none (no result: CASP6 VEID inh, NSD2 HMT inh)
CC(=O)Nc1ccc(NC(=O)COC(=O)c2ccc([N+](=O)[O-])o2)cc1	CASP6 VEID inh 54
O=C(COC(=O)c1ccc(Br)o1)Nc1ncc([N+](=O)[O-])s1	CASP6 VEID inh 48

Source: PubChem (Broad Institute)
